From PubChem BioAssay
Unmarked numbers belong to inactive results. How the calls were made is not given here.

Target: Pantothenate synthetase (Mycobacterium tuberculosis (strain ATCC 25618 / H37Rv)) (UniProt P9WIL5)
Test: Coupled enzyme confirmation of inhibitors against recombinant Mtb PanC (AID 375);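 further: 0% = full reaction with vehicle and 100% = no enzyme background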
Details: coupled enzyme assay; at 10 µM, hits give high values

Chain of Pantothenate synthetase (Mycobacterium tuberculosis (strain ATCC 25618 / H37Rv)) (P9WIL5 whole entry, looked up): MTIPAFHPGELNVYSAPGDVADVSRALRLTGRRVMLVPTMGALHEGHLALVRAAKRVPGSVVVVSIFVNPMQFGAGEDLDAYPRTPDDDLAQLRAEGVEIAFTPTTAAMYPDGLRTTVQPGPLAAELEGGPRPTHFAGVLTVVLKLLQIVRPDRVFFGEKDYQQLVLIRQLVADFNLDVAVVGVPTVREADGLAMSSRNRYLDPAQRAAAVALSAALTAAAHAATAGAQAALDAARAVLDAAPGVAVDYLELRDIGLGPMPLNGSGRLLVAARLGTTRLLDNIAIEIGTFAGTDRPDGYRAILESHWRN

Row | Structure (SMILES) | inhibition [%]
1 | COc1cc(OC)nc(NC(=O)CSc2nc3ccccc3o2)n1 | 11
2 | COc1ccccc1N(CC(=O)NCc1ccccn1)S(C)(=O)=O | 0
3 | O=C1Nc2ccccc2OC1CC(=O)N1CCCC1 (centres undefined) | 0
4 | Cn1c(CN2CCOCC2)nc2cc(NC(=O)c3ccccc3Cl)ccc21 | 5
5 | O=C(NCc1ccco1)c1csc(Nc2ccccc2Cl)n1 | 0
6 | CCNCCNC(=O)c1c(O)c2ccccc2n(CC)c1=O | 0
7 | CC1=Nn2c(nnc2-c2ccccn2)SC1 | 7
8 | CCOC(=O)c1ccc(NS(=O)(=O)c2cccc3nsnc23)cc1 | 8
9 | COCCCNC(=O)C1CCCN(C(=O)Nc2ccc(OC)cc2)C1 (centres undefined) | 2
10 | CCOC(=O)Nc1sc(=S)n(C)c1C | 9
11 | O=C(c1ccccc1)N1CCCCC(Sc2nnnn2-c2ccccc2)C1=O (centres undefined) | 0
12 | CCn1c2ccccc2c2cc(N)ccc21 | 0
13 | CCOC(=O)C1=C(C)NC(SC(C)=O)=NC1c1ccc(OC(C)=O)c(OC)c1 (centres undefined) | 4
14 | O=C(CCCn1c(=S)[nH]c2ccccc2c1=O)N1CCCCC1 | 0
15 | CCCCOC(=O)Cn1c(=O)oc2ccc(C)cc21 | 0
16 | CCn1c(=O)cc(SCC(=O)N2CCOCC2)c2ccccc21 | 11
17 | CCOCCCNC(=O)c1ccc2c(c1)ncn2C1CCCC1 | 5
18 | CCOc1ccc(N(CC(=O)NCC2CCCO2)S(=O)(=O)c2ccc(OC)c(OC)c2)cc1 (centres undefined) | 0
19 | CCc1nnc(NC(=O)c2cc3ccccc3oc2=O)s1 | 2
